From PubChem BioAssay AID651718 (The Scripps Research Institute Molecular Screening Center, 2012)
About 2,700 (0.75%) of roughly 360,000 compounds were called active. The full list was thinned out, with actives kept by preference. A number with no mark means an inactive call. Cut-off read from the data, not from the text of the source: active = inhibition above about 4.5%; inactive = the rest.

system: Methionine sulfoxide reductase A (Bos taurus); assay: inhibition of methionine sulfoxide reductase A – biochemical, absorbance, bovine, HTS, primary screen (AID 651718); details: purified bovine MsrA, absorbance read-out; at 15.5 µM; hits give high values;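 note: 0% = vehicle wells with enzyme and 100% = reference inhibitor wells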

| Structure (SMILES) | inhibition |
| --- | --- |
| CCOC(=O)C(=Cc1ccccc1)C(=O)c1ccccc1 | 0.49% |
| CCc1ccc2c(c1)NC(=O)C2(C)Cc1ccc(OC(F)(F)F)cc1 (stereo unspecified) | 1.57% |
| O=C(NCc1ccccc1)[C@H]1CCCN1C(=O)[C@@H]1CCCN1C(=O)c1ccc(Cl)cc1Cl | -0.17% |
| COC(=O)[C@]1(Cc2ccccc2)NC=C(C(=O)c2ccccc2)[C@@H]1c1cccc(OC)c1 | 1.03% |
| COC(=O)C1=C(C)NC(=S)NC1c1ccc(OC)cc1 (stereo unspecified) | 0.87% |
| CC(=O)C(C)n1cnc2scc(-c3ccc(C)cc3)c2c1=O (stereo unspecified) | 0.23% |
| Cc1ccc(Nc2cc(C)nc3c(C)ccc([N+](=O)[O-])c23)cc1 | -0.67% |
| C[C@H](CO)N1C[C@H](C)[C@@H](CN(C)C(=O)Nc2ccccc2F)OCc2cn(nn2)CCCC1=O | -1.47% |
| COc1ccc(CNS(=O)(=O)c2cc(Br)ccc2Br)cc1 | 0.62% |
| Cc1ccc(N)cc1CN1CCN(c2ncc(Cc3ccccc3)cn2)CC1 | -0.75% |
| Cc1cc(C)c2cc(C#N)c(N3CCNCC3)nc2c1 | 0.05% |
| O=C1CN(C(=O)COc2c(Cl)cccc2Cl)c2ccccc2N1 | -0.91% |
| CCN(CC)Cc1c(C(=O)OC)nnn1-c1nonc1N | 0.6% |
| COc1cc2cc(C(=O)N/N=C/c3cccc(OC)c3OC)[nH]c2cc1OC | 5.39% (active) |
| C/C(=N\NC(=S)NC1CCCCC1)c1ccc(C)o1 | 2.23% |
| CCCCC(=O)Nc1ccccc1N1CCN(c2ccc(F)cc2)CC1 | -1.12% |
| COC(=O)CSc1nnc(NC(=O)CCc2ccccc2)s1 | 0.95% |
| CC(N=Cc1nc(-c2ccccc2)oc1O)c1ccccc1 (stereo unspecified) | 5.77% (active) |
| CCN(C(=O)CSc1nnc(-c2ccncc2)o1)c1ccccc1 | -1.04% |
| CC(C)CNc1cccc2c1S(=O)(=O)N[C@H](C)CO2 | 0.24% |
| CC(C)(C)NC(=O)CSc1nnc(NC(=O)CCc2ccccc2)s1 | 0.59% |
| CCC1S/C(=N/N=C/c2ccco2)NC1=O (stereo unspecified) | 4.55% (active) |

| Structure (SMILES) | inhibition |
| --- | --- |
| C[C@@H](CN1C2=NC[C@@H](Cc3ccccc3)N2C[C@H]1Cc1ccc(O)cc1)NC(=O)CCC1CCCCC1 | -0.6% |
| O=C(NS(=O)(=O)c1cccs1)[C@H]1O[C@@H](n2ccc(=O)[nH]c2=O)[C@H](O)[C@@H]1O | -0.74% |
| O=C1/C(=C\Nc2ccccc2)CCN1c1ncccn1 | 5.03% (active) |
| CC(=O)c1sc2nc(SCC(=O)N3CCCCC3)[nH]c(=O)c2c1C | 6.38% (active) |
| COC(=O)C1=C(C)N(Cc2cccc(C(F)(F)F)c2)C(=NCc2ccccc2)NC1c1ccc(Cl)cc1 (stereo unspecified) | -1.08% |
| COc1ccc(/C=N\NC(=O)c2sc(N)nc2C)cc1OC | 7.88% (active) |
| Nc1ccn([C@@H]2O[C@H](C(=O)N[C@H]3CCCCNC3=O)[C@@H](O)[C@H]2O)c(=O)n1 | -0.17% |
| CCOC(=O)C1CSCCS(=O)(=O)N1Cc1ccc(Cl)cc1 (stereo unspecified) | -0.33% |
| CCOc1ccc2ccccc2c1/C=N/NC(=O)c1c(C)cc(C)[nH]c1=O | 2.01% |
| COc1ccc(C(=O)Nc2c(N)nc(SCC(=O)N3CCC(C)CC3)[nH]c2=O)cc1OC | -1.43% |
| COc1cccc(CNC(=O)[C@H]2CCCN2C(=O)[C@H]2CCCN2C(=O)c2ccc(F)cc2)c1 | -0.32% |
| COc1ccc(/C=C(/NC(=O)c2ccccc2)C(=O)Nc2cccc(C(=O)O)c2)cc1 | 1.96% |
| COc1ccc(S(=O)(=O)N2CCOCC2)cc1NC(=O)CSc1nnc(NC2CC2)s1 | 1.12% |
| Cc1sc(NC(=O)C2=COCCO2)c(C#N)c1C | 0.89% |
| CN(c1ccccc1)S(=O)(=O)c1ccc2[nH]c(=O)[nH]c2c1 | 14.1% (active) |
| COc1ccc(C2=NS(=O)(=O)N(C)C(C(=O)N3CCCCC3)=C2)cc1 | 5.54% (active) |
| Cc1c(C(=O)N2CCCc3ccccc32)oc2ccccc12 | 10.3% (active) |
| Cc1ccc(N2C(=O)CN=C2Nc2nc(C)cc(C)n2)cc1 | 6.56% (active) |
| Oc1cccc(CCc2ccccn2)c1 | -1% |
| COc1ccc(S(=O)(=O)N2CCCCCC2)cc1NC(=O)Cc1ccc(OC)c(OC)c1 | -0.53% |
| CCCCN1C(=O)C(CC(=O)NCc2cccs2)CC(C(=O)N2CCOCC2)=C1C (stereo unspecified) | 0.14% |
| Cn1c(=O)c2c(SCC(=O)N3CCOCC3)nc(C3CC3)nc2n(C)c1=O | -0.05% |

| Structure (SMILES) | inhibition |
| --- | --- |
| Cc1cc(Br)cn2c(Cc3ccccc3C(F)(F)F)c(-c3ccc(C#N)cc3)nc12 | -0.24% |
| Cc1cc(C)nc(N2C(=O)CC(Cc3ccccc3)C2=O)n1 (stereo unspecified) | -1.66% |
| COC(=O)[C@]12C[C@H](CC(=O)N3CCN(C(=O)C4CC4)CC3)C(=O)N(Cc3ccc4c(c3)OCO4)C1=C[C@H](C(C)(C)C)O[C@@H]2C | -0.48% |
| CC1=C(N2CCN(c3ncccn3)CC2)CCC1=O | 0% |
| C(=N/Nc1cc(N2CCOCC2)nc(N2CCOCC2)n1)/c1ccccc1 | 5.01% (active) |
| CC(C=Cc1ccccc1)=NNS(=O)(=O)c1ccc([N+](=O)[O-])cc1 | 0.99% |
| O=C(O)c1cccc(NC(=S)N/N=C/c2c[nH]c3ccccc23)c1 | 5.25% (active) |
| O=C1Nc2ccccc2C1=NN=Cc1ccco1 | 0.16% |
| Nc1nnnn1/N=C/c1cccs1 | 0.3% |
| CCC1SC2=NCCN2C1(O)c1ccc(Cl)cc1 (stereo unspecified) | -0.53% |
| COC(=O)c1ccc(CN2C(=O)[C@]3(OCCC=C[C@H]3C)c3c(Br)cccc32)cc1 | 1.8% |
| CCCOc1ccc(/C(O)=C2/C(=O)C(=O)N(CCN(C)C)C2c2ccc(OC)c(OC)c2)cc1 (stereo unspecified) | 1.66% |
| CC(=O)Nc1ccc2nc(NC(=O)CS(=O)(=O)c3ccc(F)cc3)sc2c1 | 1.73% |
| COc1ccc(/C=C(\C#N)C(=O)ONC2=NCCCCC2)cc1 | 1.44% |
| CC(Oc1ccccc1[N+](=O)[O-])C(=O)N/N=C/c1ccoc1 (stereo unspecified) | 1.1% |
| COc1ccc(OC)c(C2C3=C(N=c4s/c(=C\c5cccc(O)c5)c(=O)n42)c2ccccc2CC3)c1 (stereo unspecified) | 5.07% (active) |
| COc1ccc(CCNC(=S)NC(=O)/C=C/c2ccc(C)cc2)cc1OC | 0.54% |
| NC(=O)CSc1nnc(NC(=O)c2ccc(Br)o2)s1 | 4.64% (active) |
| C/C(=N\OCC(=O)Nc1ccc(Br)cc1)c1cccs1 | 0% |
| COc1ccc(Cl)cc1NC(=O)CN(C)C(=O)c1cn(-c2ccccc2)nc1-c1cccs1 | 0.13% |
| COc1cc(OC)cc(C(=O)NCCSCc2ccc(Cl)cc2)c1 | -2.11% |
| Cc1occc1C(=O)N/N=C/c1ccc(-c2cccc([N+](=O)[O-])c2)o1 | 4.99% (active) |

| Structure (SMILES) | inhibition |
| --- | --- |
| COC(=O)C1=C(C)N(Cc2cccc(C(F)(F)F)c2)C(=NCc2ccccc2)NC1c1ccccc1C(F)(F)F (stereo unspecified) | -1.24% |
| Cc1oc2c(c1C(=O)N1CCOCC1)C(=O)c1ccccc1C2=O | 14.1% (active) |
| O=C(O)Cn1cnc2c(NCc3ccccc3)ncnc21 | 0.37% |
| CC1(C)OC(=O)C2=C(CC(CCc3ccccc3)OC2c2ccc(Cl)cc2)O1 (stereo unspecified) | 0.43% |
| CC(C)C[C@H]1CN([C@@H](Cc2ccccc2)CN2CCC[C@@H]2CN2C(=O)C(=O)NC[C@@H]2Cc2ccc(O)cc2)C(=O)C(=O)N1CCc1ccccc1 | -0.32% |
| CC1(C(=O)NCc2ccccc2)CN(S(C)(=O)=O)CC(=O)N1CC(F)(F)F (stereo unspecified) | -0.74% |
| COc1ccc(/C=C/C(=O)Nc2ccc(C34CC5CC(CC(O)(C5)C3)C4)cc2)cc1OC | 2.4% |
| CC(=O)Nc1cccc(OCC(=O)/C=C2\N(C)c3ccccc3C2(C)C)c1 | 3.18% |
| O=C(Nc1cccc(F)c1)c1coc(=O)c(Br)c1 | 5.37% (active) |
| Cc1ccccc1C(=O)N[C@H](C(=O)N1CCC[C@H]1C(=O)NCc1ccccc1)C(C)C | 0.08% |
| Cc1ccccc1-n1c(C)cc(/C=N/NC(=O)c2ccc(CN3CCOCC3)cc2)c1C | 1.71% |
| CCN(CC)c1ccc(C(=O)N/N=C(\C)c2cccc(OC)c2)cc1 | 1.78% |
| CC(=O)Nc1ccc(S(=O)(=O)N(C)c2ccc(OCC(=O)OCC(=O)N3CCCCC3)cc2)cc1 | -0.39% |
| CSC1=NCCN1C(=O)c1ccc(S(=O)(=O)N2CCOCC2)cc1 | 0.32% |
| Clc1cccc2c1C1CC2CCN1Cc1ccccc1 (stereo unspecified) | -1.2% |
| CN[C@H]1C[C@H]2c3[nH]c4c(-c5ccccc5)cccc4c3CCN2C(=O)[C@H]1[C@H](C)O | 0.9% |
| O=C(Cc1ccccc1)N/N=C/c1ccc(Cl)cc1Cl | 0.83% |
| CSc1ccc(Oc2cccc3c2S(=O)(=O)N([C@H](C)c2ccccc2)C[C@@H](COCc2ccccc2)O3)cc1C | 0.09% |
| CCc1nc2ccc(C(=O)N3CCN(c4cccc(Cl)c4)CC3)cc2nc1CC | 0.35% |
| CC(/C=N/NC(=O)c1cc(-c2ccc3ccccc3c2)n[nH]1)=C\c1ccco1 | 2.77% |
